{"source": "PubChem BioAssay (EPA / NIEHS)", "note": "Results filed as inconclusive are left out. Activity calls are given as the source filed them. Rule for the calls: active = hit-call score of the fitted dose curve at least 0.9, where 1 is the maximum; inconclusive = response in the unintended direction; inactive = score below 0.9.", "data": [{"target": "Nuclear receptor subfamily 4 group A member 2 (Homo sapiens) (UniProt P43354)", "sequence (P43354 whole entry, looked up)": "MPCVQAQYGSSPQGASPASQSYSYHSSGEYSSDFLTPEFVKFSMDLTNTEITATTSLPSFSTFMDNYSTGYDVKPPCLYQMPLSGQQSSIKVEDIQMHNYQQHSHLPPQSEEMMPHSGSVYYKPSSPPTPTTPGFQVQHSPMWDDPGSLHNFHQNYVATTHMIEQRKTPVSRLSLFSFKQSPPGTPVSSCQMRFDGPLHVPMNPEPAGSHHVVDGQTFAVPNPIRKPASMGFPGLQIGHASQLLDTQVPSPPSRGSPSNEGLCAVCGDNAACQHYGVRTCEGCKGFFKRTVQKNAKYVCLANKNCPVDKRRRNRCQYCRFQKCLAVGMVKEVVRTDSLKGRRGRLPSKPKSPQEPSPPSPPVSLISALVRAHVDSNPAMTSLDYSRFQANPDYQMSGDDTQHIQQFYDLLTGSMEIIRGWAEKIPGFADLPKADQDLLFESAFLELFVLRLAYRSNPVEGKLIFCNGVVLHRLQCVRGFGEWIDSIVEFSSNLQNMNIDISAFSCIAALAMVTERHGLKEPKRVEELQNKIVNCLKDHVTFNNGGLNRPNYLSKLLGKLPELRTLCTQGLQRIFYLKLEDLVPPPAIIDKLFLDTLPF", "assay": "ATG_NURR1_TRANS: Attagene TRANS-FACTORIAL HepG2 Assay for human Nuclear Receptor Related Protein 1 (NURR1) (AID 2282985)", "conditions": "HepG2 Attagene TRANS reporter, mRNA readout", "method": "ATG_TRANS is a cell-based, multiplexed-readout assay that uses HepG2, a human liver cell line, with measurements taken at 24 hours after chemical dosing in a 24-well plate.ATG_NURR1_TRANS is one of 30 assay component(s) measured or calculated from the ATG_TRANS assay. It is designed to make measurements of mRNA induction, a form of inducible reporter, as detected with fluorescence intensity signals by Reverse transcription polymerase chain reaction (RT-PCR) and Capillary electrophoresis technology.Data from the assay component ATG_NURR1_TRANS was analyzed into 1 assay endpoint. This assay endpoint, ATG_NURR1_TRANS, was analyzed in the positive analysis fitting direction relative to DMSO as the negative control and baseline of activity. Using a type of inducible reporter, measures of mRNA for gain-of-signal activity can be used to understand the reporter gene at the transcription factor-level as they relate to the gene NR4A2. Furthermore, this assay endpoint can be referred to as a primary readout, because this assay has produced multiple assay endpoints where this one serves a reporter gene function. To generalize the intended target to other relatable targets, this assay endpoint is annotated to the nuclear receptor intended target family, where the subfamily is orphan.\nHuman liver HepG2 cells are transiently transfected with multiple reporter transcription units (MRTUs) in 6-well plates using FuGene 6 reagent (Roche; 3 ml FuGene/1 mg DNA). The MRTU constructs are regulated by a cis-regulating element (promoter). […] A major difference between the CIS and TRANS system is that in CIS activities of endogenous TFs are measured, whereas the TRANS assay evaluates changes in activities of exogenous, chimeric NR-Gal4 proteins. […] At the end of 24 hour incubation, total RNA was isolated using TriZol reagent (Invitrogen). The isolated RNA is then reverse-transcribed using oligo(dT) primer and Mo-MLV reverse transcriptase (Invitrogen) with DNAse I (Ambion) treatment for 30 min. The one-tenth of the produced cDNA was amplified by PCR using Taq DNA polymerase (Invitrogen) and two reporter sequence-specific primers. The PCR products were fluorescently labeled by primer extension with 6-arboxyfluorescein (6-FAM) 5'-labeled reporter sequence-specific primer (2 min at 95 C, 20 s at 68 C and 10 min at 72 C) and these products were digested with 5U of HpaI (New England Biolabs) for 2h at 37 C. The fragments were purified using Qiaquick PCR columns (Qiagen), analyzed on an ABI 3130xL genetic analyzer (Applied Biosystems) with peak positions identified by using a set of X-rhodamine (ROX)-labeled MapMarker1000 molecular weight standards (BioVentures). The raw capillary electrophoresis data was processed using Attagraph software (Attagene).", "values": [{"smiles": "CC1=C(Br)C(=O)C(Br)=C/C1=C(/c1ccccc1S(=O)(=O)O)c1cc(Br)c(O)c(Br)c1C", "outcome": "inactive"}, {"smiles": "O=C(O)c1ccc(O)cc1", "outcome": "inactive"}, {"smiles": "C[C@H](CCC(=O)NCC(=O)O)[C@H]1CC[C@H]2[C@@H]3[C@H](O)C[C@@H]4C[C@H](O)CC[C@]4(C)[C@H]3C[C@H](O)[C@]12C", "outcome": "inactive"}, {"smiles": "C=CCCCCCCCCCC", "outcome": "inactive"}, {"smiles": "CCCCCCCCCCCC(=O)OCC(O)CO", "note": "(stereo not given)", "AC50": "132 µM (active)"}, {"smiles": "O=C(Nc1ccc2c(O)c(N=Nc3ccc(N=Nc4ccc(S(=O)(=O)O)cc4)cc3)c(S(=O)(=O)O)cc2c1)c1ccccc1", "outcome": "inactive"}, {"smiles": "COc1ccccc1N=Nc1c(S(=O)(=O)O)cc2cc(S(=O)(=O)O)cc(NC(C)=O)c2c1O", "outcome": "inactive"}, {"smiles": "COc1ccc(N)c([N+](=O)[O-])c1", "outcome": "inactive"}, {"smiles": "Cc1ccc(OC(=O)c2ccccc2O)cc1", "outcome": "inactive"}, {"smiles": "CC(C)C(OC(=O)c1ccccc1)C(C)(C)COC(=O)c1ccccc1", "note": "(stereo not given)", "outcome": "inactive"}, {"smiles": "C=Cc1ccc(C(C)(C)C)cc1", "outcome": "inactive"}, {"smiles": "Oc1c(Cl)cc(Cl)c(Cl)c1Cc1c(O)c(Cl)cc(Cl)c1Cl", "AC50": "11.1 µM (active)"}, {"smiles": "CCOC(=O)C1OC1c1ccccc1", "note": "(stereo not given)", "outcome": "inactive"}, {"smiles": "Cc1ccc(-c2ccccc2)cc1", "outcome": "inactive"}, {"smiles": "Nc1ccc(NCCO)c([N+](=O)[O-])c1", "outcome": "inactive"}, {"smiles": "c1ccc(CN(Cc2ccccc2)Cc2ccccc2)cc1", "outcome": "inactive"}, {"smiles": "C[C@H]1C[C@@H](O)CC(C)(C)C1", "outcome": "inactive"}, {"smiles": "CN(C)C(=O)Nc1ccc(Oc2ccc(Cl)cc2)cc1", "outcome": "inactive"}, {"smiles": "Cc1c(OCC(F)(F)F)ccnc1CS(=O)c1nc2ccccc2[nH]1", "note": "(stereo not given)", "AC50": "36.7 µM (active)"}, {"smiles": "O=Cc1ccccc1S(=O)(=O)O", "outcome": "inactive"}, {"smiles": "O=C1OC2(c3ccccc31)c1ccc(O)c(Br)c1Oc1c2ccc(O)c1Br", "outcome": "inactive"}, {"smiles": "C=C(C)CNCC", "outcome": "inactive"}, {"smiles": "CCc1ccc(O)c(OC)c1", "outcome": "inactive"}, {"smiles": "CC(=O)Nc1ccc(C(=O)CCl)cc1", "outcome": "inactive"}, {"smiles": "C1CCOC1", "outcome": "inactive"}, {"smiles": "CCCCCCCC(=O)OCCCCCC", "outcome": "inactive"}, {"smiles": "CC1(C)O[C@@H]2[C@@H](CO[C@@]3(COS(N)(=O)=O)OC(C)(C)O[C@@H]23)O1", "outcome": "inactive"}, {"smiles": "c1ccc(CCc2ccccc2)cc1", "outcome": "inactive"}, {"smiles": "COC(C)(C)CC(C)=O", "outcome": "inactive"}, {"smiles": "CCOC(=O)COC(=O)c1cc(Oc2ccc(C(F)(F)F)cc2Cl)ccc1[N+](=O)[O-]", "outcome": "inactive"}, {"smiles": "CC(C)OCCO", "outcome": "inactive"}, {"smiles": "C=COCCOCCOC=C", "outcome": "inactive"}, {"smiles": "Cc1ccc(S(=O)(=O)Oc2ccc(N=Nc3ccc(-c4ccc(N=Nc5c(O)ccc6cc(S(=O)(=O)O)cc(S(=O)(=O)O)c56)c(C)c4)cc3C)cc2)cc1", "outcome": "inactive"}, {"smiles": "CCCCCc1ccco1", "outcome": "inactive"}, {"smiles": "O=C1c2ccccc2C(=O)c2c(O)ccc(O)c21", "outcome": "inactive"}, {"smiles": "C=CC(C)(O)CCC=C(C)C", "note": "(stereo not given)", "outcome": "inactive"}, {"smiles": "CC(C)=CCCC(C)CCOC=O", "note": "(stereo not given)", "outcome": "inactive"}, {"smiles": "CCCCCCCC(=O)OCC(O)CO", "note": "(stereo not given)", "outcome": "inactive"}, {"smiles": "CCN(CCN)c1cccc(C)c1", "outcome": "inactive"}, {"smiles": "COC(C)(C)CCCC(C)CC=O", "note": "(stereo not given)", "outcome": "inactive"}]}]}
